Assay results published in PubChem BioAssay (NCATS).
Inconclusive results are not listed. Active and inactive are the calls of the source. Unless noted, calls follow the shape of the dose curve; as a rule, active = well fitted curve in the direction sought with a large enough effect; inconclusive = small, poorly fitted or top-dose-only effect, or another doubt; inactive = no such curve, though single readings can be large; an effect the other way counts as inactive or inconclusive.

Columns and labels:
[1] = Primary qHTS for small molecule stabilizers of the endoplasmic reticulum resident proteome: Secreted ER Calcium Modulated Protein (SERCaMP) assay (AID 1508630); also: % is scaled to controls: 0 for no effect and ±100 for the full control effect
Procedure, shortened: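 GLuc-SERCaMP-expressing SH-SY5Y cells, pretreated 16 h with compound, are challenged with thapsigargin to empty ER calcium stores; after 4 h, coelenterazine is added directly to the medium and luminescence is imaged.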

[2] = target: Glucocorticoid receptor (Homo sapiens) (UniProt P04150); experiment: GR-GFP Redistribution (AID 450;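 active = compounds whose dose series gives a full or clear partial fitted curve of increased nuclear translocation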; also: potency is read from the fitted curve at half-maximal effect); conditions: U2OS GR-GFP nuclear translocation, laser cytometry, 2 h
Chain of Glucocorticoid receptor (Homo sapiens) (P04150 whole entry, looked up, the tested form may be a part): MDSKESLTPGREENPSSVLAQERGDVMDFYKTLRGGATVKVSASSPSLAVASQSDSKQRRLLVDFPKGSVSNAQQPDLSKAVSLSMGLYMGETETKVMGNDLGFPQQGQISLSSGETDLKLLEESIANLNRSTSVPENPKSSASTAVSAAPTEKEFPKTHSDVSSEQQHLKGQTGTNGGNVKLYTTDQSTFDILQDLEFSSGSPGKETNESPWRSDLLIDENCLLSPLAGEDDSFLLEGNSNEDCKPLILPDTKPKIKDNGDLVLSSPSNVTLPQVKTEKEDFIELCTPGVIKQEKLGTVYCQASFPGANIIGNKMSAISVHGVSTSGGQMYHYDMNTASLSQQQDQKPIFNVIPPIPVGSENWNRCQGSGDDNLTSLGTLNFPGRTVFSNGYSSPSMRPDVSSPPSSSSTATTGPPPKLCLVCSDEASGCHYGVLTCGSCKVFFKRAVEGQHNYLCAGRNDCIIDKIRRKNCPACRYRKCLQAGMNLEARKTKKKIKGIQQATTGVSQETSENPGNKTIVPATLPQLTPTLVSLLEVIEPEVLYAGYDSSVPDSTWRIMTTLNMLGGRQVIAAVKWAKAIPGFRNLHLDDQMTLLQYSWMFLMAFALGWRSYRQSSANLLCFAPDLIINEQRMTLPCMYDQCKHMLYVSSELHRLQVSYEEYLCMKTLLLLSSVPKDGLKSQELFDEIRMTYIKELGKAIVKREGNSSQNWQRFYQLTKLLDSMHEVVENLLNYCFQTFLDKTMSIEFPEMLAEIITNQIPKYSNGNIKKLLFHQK

[3] = target: Glucocorticoid receptor (Homo sapiens) (UniProt P04150); experiment: GR-EFC Redistribution (AID 451; calls by dose curve; also: potency is read from the fitted curve at half-maximal effect); conditions: CHO-K1 GR-EFC translocation, beta-gal luminescence, 2 h
Procedure, shortened: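 CHO-K1 cells stably expressing nuclear-localized β-gal enzyme acceptor and GR fused C-terminally to the enzyme donor fragment; ligand-driven nuclear translocation restores β-gal by complementation. Compounds titrated up to 46 uM final, 2 h at 37 °C; luminescence read.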

[4] = target: DNA dC->dU-editing enzyme APOBEC-3G (Homo sapiens) (UniProt Q9HC16); experiment: qHTS for inhibitors of Vif-A3G interactions: Validation (AID 588379); also: 0% is about no effect
Chain of DNA dC->dU-editing enzyme APOBEC-3G (Homo sapiens) (Q9HC16 whole entry, looked up): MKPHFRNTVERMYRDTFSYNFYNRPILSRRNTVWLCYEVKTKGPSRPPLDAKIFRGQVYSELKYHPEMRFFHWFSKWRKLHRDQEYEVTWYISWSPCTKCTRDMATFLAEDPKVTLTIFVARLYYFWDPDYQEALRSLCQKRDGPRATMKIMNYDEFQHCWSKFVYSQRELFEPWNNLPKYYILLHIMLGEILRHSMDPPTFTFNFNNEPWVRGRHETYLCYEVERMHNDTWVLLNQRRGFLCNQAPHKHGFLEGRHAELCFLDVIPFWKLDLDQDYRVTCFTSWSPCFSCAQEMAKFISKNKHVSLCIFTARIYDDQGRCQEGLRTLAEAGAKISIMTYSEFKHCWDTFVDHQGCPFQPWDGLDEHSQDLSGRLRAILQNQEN
Procedure, shortened: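 HeLa cells stably expressing Vif and A3G-eYFP, 700 cells/well, incubated overnight at 37 deg C, then exposed to compound overnight at 37 deg C. Inhibition of Vif-mediated degradation read as increased yellow fluorescence (Ex 488/Em 500-530) by laser-scanning cytometry.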

[5] = target: Ubiquitin carboxyl-terminal hydrolase 1 (Homo sapiens) (UniProt O94782); experiment: Inhibitors of USP1/UAF1: Pilot qHTS (AID 504865); also: nearly all actives have a fitted effect of over 35% in size; also: potency is read from the fitted curve at half-maximal effect;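 as to activity change, negative = inhibition: rhodamine fluorescence freed from ubiquitin-rhodamine substrate followed over time; top concentration of the series differs between compounds; % is scaled to controls: 0 for no effect and ±100 for the full control effect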
Chain of Ubiquitin carboxyl-terminal hydrolase 1 (Homo sapiens) (O94782 whole entry, looked up): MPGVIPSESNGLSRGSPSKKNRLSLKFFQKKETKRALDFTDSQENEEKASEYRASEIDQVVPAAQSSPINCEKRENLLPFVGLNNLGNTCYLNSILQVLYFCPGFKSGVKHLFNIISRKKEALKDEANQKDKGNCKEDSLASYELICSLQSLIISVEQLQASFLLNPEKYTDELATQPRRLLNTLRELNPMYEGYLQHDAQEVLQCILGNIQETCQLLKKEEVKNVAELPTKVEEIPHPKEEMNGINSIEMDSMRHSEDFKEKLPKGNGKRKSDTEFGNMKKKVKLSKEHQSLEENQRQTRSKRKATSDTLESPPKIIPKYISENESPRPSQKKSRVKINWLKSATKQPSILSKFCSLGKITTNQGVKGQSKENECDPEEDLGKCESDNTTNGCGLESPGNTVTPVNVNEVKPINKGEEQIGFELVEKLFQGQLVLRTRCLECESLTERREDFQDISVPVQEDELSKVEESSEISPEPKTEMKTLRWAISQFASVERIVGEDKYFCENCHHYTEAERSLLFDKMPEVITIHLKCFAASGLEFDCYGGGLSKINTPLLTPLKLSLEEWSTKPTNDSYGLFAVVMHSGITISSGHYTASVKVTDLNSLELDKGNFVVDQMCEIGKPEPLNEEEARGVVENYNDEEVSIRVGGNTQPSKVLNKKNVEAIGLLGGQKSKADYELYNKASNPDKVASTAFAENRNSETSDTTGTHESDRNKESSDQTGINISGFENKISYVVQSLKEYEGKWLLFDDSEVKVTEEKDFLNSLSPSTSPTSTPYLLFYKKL
Procedure, shortened: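 USP1/UAF1 complex at 1 nM preincubated 15 min at room temperature with compound, then Ub-Rho substrate added at 150 nM final. Fluorescence (480/540 nm) read kinetically in 50 mM HEPES pH 7.8, 0.5 mM EDTA, 1 mM TCEP, 0.1 mg/ml BSA, 0.01% Tween-20.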

[6] = qHTS Assay for Lipid Storage Modulators (AID 1519; calls by dose curve; as to activity change, negative = inhibition: % is scaled to controls: 0 for no effect and ±100 for the full control effect); conditions: Drosophila S3 cells, BODIPY lipid droplet/cell ratio, laser cytometry, cells loaded with oleic acid; for activity change, negative = inhibition: at 57.5 µM (top of the series)
Procedure, shortened: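 Cells seeded at 5,000 per well were treated with compounds over a concentration series and loaded with oleic acid (400 uM, as added). Lipid droplet fluorescence (488 nm excitation, 500-530 nm channel) was read by laser-scanning cytometry and normalized to 20 uM Triacsin C.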

[7] = qHTS for Inhibitors of Plasmodium falciparum (DD2) proliferation (AID 504314);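 also: parasite DNA measured by SYBR Green fluorescence after red cell lysis; plate controls were DMSO vehicle for no effect and artemisinin wells for full effect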
Procedure, shortened: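 Fluorescence read-out (ex 485/em 535 nm) of SYBR Green-stained parasite DNA quantifies intraerythrocytic growth. Cultures at 0.3% parasitemia and 2.5% hematocrit were treated for 72 h; data normalized to DMSO and 0.29 uM artemisinin wells.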

[8] = qHTS for Inhibitors of Plasmodium falciparum (GB4) proliferation (AID 504315);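 also: 0% = DMSO vehicle and -100% = 0.29 µM artemisinin control; nearly all actives have a fitted effect of over 50% in size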
Procedure, shortened: (§1)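 Erythrocytes infected with P. falciparum line (0.3% parasitemia, 2.5% hematocrit final) incubated with compounds 72 h at 37 °C, 5% CO2; SYBR Green lysis buffer added, fluorescence read next day. Normalized to 0.29 uM artemisinin and DMSO.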

[9] = qHTS for Inhibitors of Plasmodium falciparum (7G8) proliferation (AID 504316);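 also: 0% = DMSO vehicle and -100% = 0.29 µM artemisinin full kill; nearly all actives have a fitted effect of over 65% in size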
Procedure, shortened: as §1

[10] = qHTS for Inhibitors of Plasmodium falciparum (HB3) proliferation (AID 504318);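 also: 0% = DMSO vehicle and -100% = artemisinin control; nearly all actives have a fitted effect of over 60% in size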
Procedure, shortened: as §1

[11] = qHTS for Inhibitors of Plasmodium falciparum (CP250) proliferation (AID 504320);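 also: plate controls were DMSO vehicle for no effect and 0.29 µM artemisinin control for full effect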
Procedure, shortened: as §1

[12] = measured here: cell count channel max response
[13] = measured here: lipid channel max response

C=NCc1cc2c(OC[C@@H](O)CNC(C)(C)C)cccc2[nH]1
inactive: Potency [1]

COc1cc(OC)c(C(=O)CCCCN2CCC3(CC2)NC(=O)NC3=O)cc1NS(=O)(=O)c1ccc(C(F)(F)F)cc1
inactive: Potency [2] > 46 µM | Potency [3] > 46 µM | Potency [4] | Potency [1]

Cc1sc(N)c(C(=O)c2cccc(C(F)(F)F)c2)c1C
inactive: Potency [2] > 46 µM | Potency [3] > 46 µM | Potency [4] | Potency [1]
active: Potency [5] 50.1 µM

Oc1cc2c(cc1O)[C@H](c1ccccc1)CNCC2
inactive: Potency [2] > 46 µM | Potency [3] > 46 µM | activity change, negative = inhibition [6] -0.123% | Potency [4]
4.46%: max response [6, 12]
3.98%: max response [6, 13]

O=C(c1ccc2c(c1)OCO2)N1CCCCC1
inactive: Potency [2] > 46 µM | Potency [3] > 46 µM | Potency [4] | Potency [1]

COC(=O)C1=C(C)NC(C)=C(C(=O)NCCCN2CCC(c3ccccc3)(c3ccccc3)CC2)C1c1ccc([N+](=O)[O-])cc1 (stereo not drawn)
inactive: Potency [1]

Nc1c(S(=O)(=O)O)cc(Nc2cccc3ccccc23)c2c1C(=O)c1ccccc1C2=O
inactive: Potency [1]

CCOC(=O)C1CSC(Cc2ccc(OCc3ccc([N+](=O)[O-])cc3)cc2)N1 (stereo not drawn)
inactive: Potency [1]

CC[C@]1(O)C[C@@H]2CN(CCc3c([nH]c4ccccc34)[C@](C(=O)OC)(c3cc4c(cc3OC)N(C=O)[C@H]3[C@@](O)(C(=O)OC)[C@H](C(=O)OC)[C@@]5(CC)C=CCN6CC[C@]43[C@H]65)C2)C1
inactive: Potency [2] > 46 µM | Potency [3] > 46 µM | Potency [5] | Potency [4] | Potency [1]

CCCCCCCCCCCCCCCC(=O)OCC(COP(=O)(O)O)OC(=O)CCCCCCCCCCCCCCC (stereo not drawn)
inactive: activity change, negative = inhibition [1] -28.1% [at 3.88 µM]

CCCCC[C@H](O)/C=C/C1=C(CCCCCCC(=O)O)C(=O)CC1
inactive: Potency [2] > 20.6 µM | activity change, negative = inhibition [1] -5.34% [at 3.88 µM]

CC[N+](C)(CC)CC(=O)Nc1c(C)cccc1C
inactive: Potency [2] > 46 µM | Potency [3] > 46 µM | activity change, negative = inhibition [6] 0.67% | Potency [5] | Potency [4] | Potency [1]
-9.49%: max response [6, 12]
-8.79%: max response [6, 13]

CN1c2ccccc2[C@@]2(O)C(=O)[C@@]1(C)[C@@H]1CCC=C[C@H]12
inactive: Potency [7] | Potency [8] | Potency [9] | Potency [10] | Potency [11]

COC(=O)CCC(=O)OC1(C)C(=O)C=C2C=C(C3CC3)N(CCCOC(C)C)C=C2C1=O (stereo not drawn)
inactive: activity, negative = inhibition [7] -1.07% [at 1.12 µM] | Potency [10] | Potency [11]

COc1cc(C(NC(=O)C(F)(F)F)c2cc3ccccc3o2)cc(OC)c1OC (stereo not drawn)
inactive: Potency [7] | Potency [8] | Potency [9]

COC(=O)CC1c2ccccc2C(Cc2ccc(OC)cc2)=C(C)N1C(=O)OC (stereo not drawn)
inactive: Potency [7] | Potency [8] | Potency [9] | Potency [10]

CCC=CCCC(OC(=O)c1ccc(Br)cc1)C1=CCCCC1=O (stereo not drawn)
inactive: Potency [7] | Potency [8] | Potency [9] | Potency [10] | Potency [11]

CC(C)C(=O)N[C@H]1CCCN1C(=O)C=Cc1ccccc1
inactive: Potency [7] | Potency [8] | Potency [9] | Potency [10] | Potency [11]

COCC1=Cc2cc3c(cc2C(C(C(=O)OC)C(=O)OC)N1C(=O)OC)OCO3 (stereo not drawn)
inactive: Potency [7] | Potency [8] | Potency [9] | Potency [10] | Potency [11]

CC1(OC(=O)C2CCCC2)C(=O)C=C2C=C(c3ccsc3)N(CCN3CCOCC3)C=C2C1=O (stereo not drawn)
inactive: activity, negative = inhibition [7] 1.21% [at 1.12 µM] | Potency [8] | Potency [9] | Potency [10] | Potency [11]

Cc1noc(C)c1S(=O)(=O)N1CCc2nc(COc3ccccc3)c3c(c2C1)CO[C@@H](C)C3
inactive: Potency [7] | Potency [8] | Potency [9] | Potency [10] | Potency [11]

COC(=O)c1cc(C(=O)OC)n2ccc3cc(OC)c(OC)cc3c12
inactive: Potency [7] | Potency [8] | Potency [9] | Potency [10] | Potency [11]

CCCCCCCC/C=C\CCCCCCCC(=O)N[C@@H](CO)Cc1ccc(O)cc1
inactive: Potency [2] > 46 µM | Potency [3] > 46 µM | Potency [4]
active: Potency [5] 22.4 µM

COC(=O)CCCC1=CC2=C(c3ccccc3)C(=O)C(C)(OC(=O)C3CCCC3)C(=O)C2=CN1C1CCCCC1 (stereo not drawn)
inactive: Potency [7] | Potency [8] | Potency [9] | Potency [10] | Potency [11]

C[C@H]1Cc2c(-c3ccccc3)nc3c(c2CO1)CN(C(=O)Cc1cccs1)CC3
inactive: Potency [7] | Potency [8] | Potency [9] | Potency [10] | Potency [11]

C=CCOC(=O)C(C(C)=O)[C@@H](NC(=O)OC)c1cccc(F)c1 (stereo partly drawn)
inactive: Potency [7] | Potency [8] | Potency [9] | Potency [10] | Potency [11]

CC1(OC(=O)c2cccs2)C(=O)C=C2C=C3CCCN3C=C2C1=O (stereo not drawn)
inactive: activity, negative = inhibition [7] -0.249% [at 1.12 µM] | Potency [8] | Potency [9] | Potency [10] | Potency [11]
